# High-throughput results deposited in PubChem BioAssay by Buhrlage Lab, Dana-Farber Cancer Institute and Novartis Institutes for BioMedical Research (Cambridge, Mass).
# An excerpt weighted towards active compounds, which were near 14% of everything screened.
# USP28 inh: blocks human USP28 ubiquitin-rhodamine cleavage. Q96RU2. purified USP28, Ub-rhodamine cleavage fluorescence, 30 min. inhibition, % at 25 µM. 3% of 47,000 active
# USP10 inh: blocks human USP10 ubiquitin-rhodamine cleavage | Q14694 | purified USP10, Ub-rhodamine fluorescence, 60 min | inhibition, % at 20 µM | 1.1% of 47,000 active | AID 1645856
# USP30 block: inhibitors of human USP30 deubiquitinase. AID 1645860. 5.3% of 47,000 active. purified USP30, Ub-rhodamine cleavage fluorescence. inhibition, % at 25 µM. Q70CQ3
# USP17 block: blocks human USP17 ubiquitin-rhodamine cleavage. A8MUK1. purified USP17, Ub-rhodamine cleavage fluorescence, 3 h. inhibition, % at 50 µM. 6.5% of 47,000 active
# USP8 block: blocks human USP8 ubiquitin-rhodamine cleavage | AID 1645853 | inhibition, % at 20 µM | purified USP8, Ub-rhodamine cleavage fluorescence, 30 min | 4.2% of 47,000 active | P40818
# Numbers without * were called inactive; nt = no result given. Rule as the data show it: active = inhibition above about 30%; inactive = the rest.
SMILES,USP28 inh,USP10 inh,USP30 block,USP17 block,USP8 block
CCOC(=O)N1CCc2c(sc3c2c(=O)n(-c2ccc(Cl)cc2)c(=O)n3CC(=O)NCC2CCCO2)C1 (configuration not stated),-3.9,0.4,-3.0,-3.0,1.9
CCC(=O)Nc1nc2cc(NC(=O)c3ccccc3C)ccc2s1,7.0,1.3,24.5,4.5,10.3
CCOc1ccc(Nc2cc(C(=O)NCc3ccc(C)cc3)c3ccccc3n2)cc1,nt,10.6,nt,52.7*,0.7
CC(=O)c1sc(NS(=O)(=O)c2ccc(C)cc2)nc1-c1ccccc1,14.9,1.8,18.7,20.6,8.8
Cc1ccc(C)c(Cn2nnc3c(=O)[nH]c(C4CCN(S(=O)(=O)c5ccc(S(=O)(=O)NC6CC6)cc5)CC4)nc32)c1,42.2*,26.2,51.6*,30.3*,-42.4
Cc1ccc(NC(=O)c2nnn(-c3ccccc3)n2)cc1,28.7,5.8,12.4,1.0,13.9
CCC(C(=O)Nc1c(C)nc2cc(C)ccn2c1=O)c1ccccc1 (configuration not stated),-4.7,0.7,-2.9,-1.3,-4.5
Cc1cc(NCC2CC2)n2nc(Nc3cc(Cl)ccc3C)nc2n1,10.6,-3.4,30.9*,70.9*,-0.1
O=C(Nc1ccccc1)c1ccc2c(c1)CC(c1ccccc1)OC2=O (configuration not stated),4.7,6.7,16.8,74.2*,31.7*
Cc1ccc(CN2C(=O)C(CC(=O)Nc3ccccc3Cl)n3c2nc2ccccc23)cc1 (configuration not stated),20.3,8.9,22.4,3.5,-218.0
CC(C)(C)n1ncc2c(=O)n(CC(=O)Nc3cccc([N+](=O)[O-])c3)cnc21,3.3,-0.9,-12.2,-29.0,-116.3
Cc1ccc2c(c1)c1ncn(Cc3nc(C)no3)c(=O)c1n2CC(=O)NCc1ccccc1,57.9*,30.0*,87.4*,71.5*,35.3*
COc1ccc(NC(=O)c2c(NC(=O)Cc3ccccc3)sc3c2CCC(C)C3)cc1 (configuration not stated),1.9,-0.6,-33.5,-4.2,-17.1
Cn1ncc2c(NCCc3cccs3)nc(N3CCCC3)nc21,-16.3,-6.0,-59.2,nt,-24.9
Cc1noc(-c2cc(=O)n(CC(=O)Nc3ccccc3Cl)c3ccccc23)n1,-4.9,33.5*,0.8,6.3,8.9
O=C1CN(C(=O)CC2CCCCC2)C(c2ccccc2)c2cc(Cl)ccc2N1 (configuration not stated),29.9,12.5,43.1*,26.8,34.4*
O=C(NC1CCN(Cc2ccccc2)CC1)c1[nH]nc2c1CCc1ccccc1-2,62.1*,1.1,-49.3,-7.5,0.1
CCn1c(CNc2ccc(C)cc2)nnc1SCC(=O)Nc1ccccc1F,28.4,0.9,15.9,-8.0,1.2
COc1ccc(-c2cc3nccc(C4CCNCC4)n3n2)cc1,9.6,0.9,24.9,-7.0,3.3
O=C(NCCc1ccccc1)[C@H]1C=CCN1C(=O)c1ccc(F)cc1F,5.9,5.1,6.9,3.1,2.3
Cc1c(C(=O)O)sc2nc3n(c(=O)c12)CCN(Cc1ccccc1)CC3,-2.8,1.3,7.7,11.1,22.5
CC1CCN(C(=O)Nc2ccc3ccccc3c2)Cc2nc3ccccc3n21 (configuration not stated),7.2,4.8,33.2*,28.0,-125.8
Cc1cc(C)c2c(n1)sc1c(=O)n(CC(=O)Nc3cccc(Cl)c3)cnc12,-2.6,-1.4,-49.7,41.0*,-4.1
COc1ccc([C@H]2C[C@@H](O)[C@@H](O)[C@@H]2NC(=O)c2c(C)noc2C)cc1,-7.8,0.4,8.1,7.4,2.3
COC(=O)CC1C(=O)NCCN1C(=O)c1ccc(C)c(C)c1 (configuration not stated),2.0,-0.1,17.1,2.3,1.1
SMILES,USP28 inh,USP10 inh,USP30 block,USP17 block,USP8 block
COc1ccc(-c2noc(-c3nnn(CC(=O)Nc4ccc(OC)cc4OC)c3N)n2)cc1,-36.6,-5.3,-98.5,-25.6,-23.1
COc1ccccc1C1c2[nH]c3ccccc3c2C[C@H]2C(=O)N(CCCn3ccnc3)CC(=O)N12 (some centres not stated),-16.0,-8.1,-56.8,-28.6,-16.8
O=C(Cc1ccccc1F)Nc1nc(-c2ccco2)c(-c2ccco2)s1,43.0*,-11.9,-111.3,nt,73.9*
COc1ccc(-n2cc(C(=O)NCc3ccc4c(c3)OCO4)c3ccccc3c2=O)cc1,25.8,22.0,53.5*,-0.4,7.5
COc1ccc(-c2nc3[nH]c(=O)cc(NC(=O)Cc4ccccc4)n3n2)cc1,-50.4,0.5,-110.7,-59.9,59.8*
O=C(C1CCC1)N1CCC(c2nc3c(nnn3Cc3ccccc3Cl)c(=O)[nH]2)CC1,18.2,6.8,31.6*,24.8,19.3
O=C(Nc1ccc(-c2nccs2)cc1)c1ccc(F)cc1Cl,3.2,-1.0,-17.4,21.6,-8.9
CCOC(=O)N1CCN(S(=O)(=O)c2ccc(C(=O)Nc3ccccc3Oc3ccccc3)cc2)CC1,-1.2,5.8,21.1,1.7,2.0
O=C(NCc1ccco1)c1cccnc1-c1nc2ccccc2s1,12.6,-0.2,-12.6,3.0,32.7*
CC(=O)c1cc2c(=O)c3c(C(=O)O)c(O)c(O)cc3oc2c(C(C)=O)c1-c1coc2cc(O)c(O)c(C(=O)O)c2c1=O,40.4*,-3.3,-87.3,46.4*,-63.2
Cc1ccc(NC(=O)C(C)C2CCN(C(=O)Nc3ccccc3)CC2)cc1 (configuration not stated),8.6,4.3,-12.6,4.8,17.3
Cc1nc(-c2cccc(S(=O)(=O)NC3CCCc4ccccc43)c2)no1 (configuration not stated),5.9,0.1,11.5,17.6,47.1*
O=S(=O)(NCCc1csc(-c2ccc(F)cc2)n1)c1ccc(F)cc1,14.3,6.8,12.0,17.4,14.2
Cc1ccc(C)c(NC(=O)CCc2c(C)nn(-c3cc(N(C)C)ncn3)c2C)c1,0.0,3.7,30.6*,17.3,-31.6
Cc1cccc(C)c1NC(=O)c1c(C)sc2c(=O)n(C(C)C)cnc12,-8.0,-5.4,-22.3,0.1,-2.3
COc1ccc(Nc2cc(C(=O)NCc3cccnc3)c3ccccc3n2)cc1OC,8.0,2.2,13.9,39.6*,5.7
CCOc1ccc(NC(=O)C2C3C=CC4(O3)C2C(=O)N(C2CC2)C4C(=O)NC2CCCCC2)cc1 (configuration not stated),3.2,-0.2,11.4,3.1,0.0
CCn1cc(C(=O)N2CCC(c3cc(=O)n4[nH]ccc4n3)CC2)cn1,3.9,0.0,12.4,1.5,-35.8
O=C1C(=O)N(c2nc3ccc(F)cc3s2)C(c2ccc(F)cc2)/C1=C(\O)c1ccc(F)cc1 (configuration not stated),1.3,61.4*,-109.7,-79.9,-39.7
CCc1ccc(NC(=O)c2nnn(-c3cccc(F)c3)c2C)cc1,17.4,2.3,14.3,14.3,9.0
CCOc1ccc2oc(C(=O)OC(C)C(=O)Nc3cccc(C(F)(F)F)c3)c(C)c2c1 (configuration not stated),-0.9,-4.8,-17.2,0.0,8.3
O=C(c1ccncc1)N1CCC(c2nc3ccccc3cc2C(=O)N2CCCC2)CC1,2.4,0.0,1.8,-0.4,5.9
Cc1ccc(-c2ccnc(-c3ccc(OCc4ccc([N+](=O)[O-])cc4)cc3)n2)cc1,0.3,-1.7,15.5,2.6,-21.4
CCC(C)NC(=O)Cn1c(=O)n(-c2ccccc2)c(=O)c2ccc(C(=O)NCc3ccco3)cc21 (configuration not stated),38.7*,7.0,73.2*,16.5,25.2
